Data: PubChem BioAssay (EPA / NIEHS)
Results filed as inconclusive are left out. Activity calls are given as the source filed them. The calls were made as follows, unless noted: active = hit-call score of the fitted dose curve at least 0.9, where 1 is the maximum; inconclusive = response in the unintended direction; inactive = score below 0.9.

Columns and labels:
[1] = read-out: ABC Transporter (ABCB11), ABCB11 (gene 8647); test: CLD_ABCB11_6hr: CellzDirect (CLD) Gene Expression Assay for ABC Transporter (ABCB11) at 6 hours (AID 2283675);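 also: hits raise ABCB11 mRNA level so AC50 marks induction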
Outline: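 Human primary hepatocytes (two donor preparations) given fresh chemical daily at multiple concentrations, vehicle 0.2% DMSO. ABCB11 mRNA induction measured 6 h after dosing by qNPA chemiluminescence versus DMSO; cytotoxicity annotated from morphology.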

[2] = read-out: Cytochrome P450 2B6 (Homo sapiens) (UniProt P20813); test: CLD_CYP2B6_6hr: CellzDirect (CLD) Gene Expression Assay for xenobiotic metabolism (CYP2B6) at 6 hours (AID 2283677);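 also: actives raise CYP2B6 transcript above DMSO baseline so AC50 marks an inducer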
Outline: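 Primary human hepatocytes dosed with chemicals at multiple concentrations, vehicle 0.2% DMSO; CYP2B6 mRNA induction measured 6 h after dosing by quantitative nuclease protection assay with chemiluminescence, gain of signal fitted relative to DMSO.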

[3] = CCTE_Padilla_ZF_144hpf_TERATOSCORE: (Legacy) CCTE's 144 Hour Post-fertilization zebrafish Assay Teratoscore, Padilla Lab (AID 2283679; active = hit-call score of the fitted dose curve at least 0.9, where 1 is the maximum; inactive = score below 0.9;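 as to AC50: zebrafish embryos with chorions exposed by immersion from 6-8 hpf to 5 dpf with daily renewal; teratogenicity score from eye scoring of death hatching and malformations at 144 hpf; higher score means more developmental defects relative to DMSO baseline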)
Outline: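 Larvae scored by eye at 144 hpf for death, hatching and malformations after a day in clean Hanks'. Before that, daily-renewed exposure at 80 uM (0.4% DMSO, 26C) from roughly 6-8 hpf through 5 dpf, 4 embryos per chemical.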

[4] = read-out: Glyceraldehyde-3-phosphate dehydrogenase (Homo sapiens) (UniProt P04406); test: CLD_GAPDH_6hr: CellzDirect (CLD) Gene Expression Assay for Baseline Control (Glyceraldehyde 3-phosphate dehydrogenase) at 6 hours (AID 2283681);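 also: active means increased signal relative to DMSO vehicle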
Outline: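 Primary human hepatocytes from two donor preparations, dosed at multiple concentrations with 0.2% DMSO vehicle; GAPDH mRNA measured 6 h after dosing by chemiluminescent quantitative nuclease protection assay (qNPA) on denatured lysates. Serves as background control; cytotoxicity annotated by morphology.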

[5] = read-out: HMG-CoA synthase (HMGCS2), HMGCS2 (gene 3158); test: CLD_HMGCS2_6hr: CellzDirect (CLD) Gene Expression Assay for HMG-CoA synthase (HMGCS2) at 6 hours (AID 2283682);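 also: actives raise HMGCS2 transcript above the 0.2% DMSO vehicle baseline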
Outline: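 Primary human hepatocytes dosed daily with fresh chemical, 0.2% DMSO vehicle; HMGCS2 mRNA measured at 6 h by qNPA chemiluminescence. Gain of signal fitted against DMSO; cytotoxicity flagged from phase-contrast morphology.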

[6] = read-out: xenobiotic metabolism (CYP1A2), CYP1A2 (gene 1544); test: CLD_CYP1A2_24hr: CellzDirect (CLD) Gene Expression Assay for xenobiotic metabolism (CYP1A2) at 24 hours (AID 2283683)
Outline: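 Primary human hepatocytes from two donor preparations dosed daily with multiple concentrations of chemical, 0.2% DMSO vehicle. CYP1A2 mRNA at 24 h quantified by qNPA chemiluminescence; gain of signal analyzed relative to DMSO. Cytotoxicity flagged by phase-contrast morphology.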

[7] = read-out: Cytochrome P450 2B6 (Homo sapiens) (UniProt P20813); test: CLD_CYP2B6_24hr: CellzDirect (CLD) Gene Expression Assay for xenobiotic metabolism (CYP2B6) at 24 hours (AID 2283686)
Outline: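 Primary human hepatocytes dosed daily for two days with fresh solutions, harvested at 24 hours; mRNA induction quantified by qNPA chemiluminescence, gain of signal vs 0.2% DMSO vehicle. Cytotoxicity annotated from phase-contrast morphology.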

[8] = read-out: Cytochrome P450 2C9 (Homo sapiens) (UniProt P11712); test: CLD_CYP2C9_24hr: CellzDirect (CLD) Gene Expression Assay for xenobiotic metabolism (CYP2C9) at 24 hours (AID 2283688)
Outline: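 Primary human hepatocytes from two donor preparations, dosed daily for two days at multiple concentrations; vehicle 0.2% DMSO. CYP2C9 mRNA induction at 24 h measured by qNPA chemiluminescence relative to DMSO; cytotoxicity annotated from morphology.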

[9] = read-out: sulfotransferase (SULT2A), SULT2A1 (gene 6822); test: CLD_SULT2A_24hr: CellzDirect (CLD) Gene Expression Assay for sulfotransferase (SULT2A) at 24 hours (AID 2283694)
Outline: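 Primary human hepatocytes from two donor preparations were dosed daily with fresh solutions, vehicle 0.2% DMSO. At 24 h, lysates went to quantitative nuclease protection (qNPA) with S1 digestion and chemiluminescent readout. Cytotoxicity was annotated from phase-contrast morphology.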

[10] = CLD_ACTIN_6hr: CellzDirect (CLD) Gene Expression Assay for Baseline Control (Actin) at 6 hours (AID 2283676);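 also: active means increased actin mRNA relative to DMSO vehicle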
Outline: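 Primary human hepatocytes dosed with fresh chemical solutions (vehicle 0.2% DMSO), harvested at 6 h. Actin mRNA quantified by quantitative nuclease protection assay with chemiluminescent read-out, as background control relative to DMSO.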

[11] = read-out: Cytochrome P450 2C19 (Homo sapiens) (UniProt P33261); test: CLD_CYP2C19_6hr: CellzDirect (CLD) Gene Expression Assay for xenobiotic metabolism (CYP2C19) at 6 hours (AID 2283678)
Outline: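 Primary human hepatocytes from two donor preparations were dosed daily, with 0.2% DMSO as vehicle, and harvested 6 h after dosing. CYP2C19 mRNA induction was measured by qNPA chemiluminescence and fitted as gain of signal against DMSO.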

[12] = read-out: ABC Transporter (ABCB1), ABCB1 (gene 5243); test: CLD_ABCB1_24hr: CellzDirect (CLD) Gene Expression Assay for ABC Transporter (ABCB1) at 24 hours (AID 2283684);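 as to AC50: potency for increase in ABCB1 mRNA relative to DMSO vehicle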
Outline: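 Primary human hepatocytes, two donor preparations, dosed daily with fresh solutions; vehicle 0.2% DMSO; harvested at 24 h. ABCB1 mRNA measured by quantitative nuclease protection assay (chemiluminescence); morphology-based cytotoxicity annotated.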

[13] = read-out: Broad substrate specificity ATP-binding cassette transporter ABCG2 (Homo sapiens) (UniProt Q9UNQ0); test: CLD_ABCG2_24hr: CellzDirect (CLD) Gene Expression Assay for ABC Transporter (ABCG2) at 24 hours (AID 2283685)
Outline: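 Primary human hepatocytes were dosed daily with ToxCast chemicals at multiple concentrations (vehicle 0.2% DMSO). ABCG2 mRNA was measured at 24 h by qNPA chemiluminescence; induction was scored as gain of signal versus DMSO.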

[14] = read-out: organic anion transporter (SLCO1B1), SLCO1B1 (gene 10599); test: CLD_SLCO1B1_24hr: CellzDirect (CLD) Gene Expression Assay for organic anion transporter (SLCO1B1) at 24 hours (AID 2283690)
Outline: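 Primary human hepatocytes (two donor preparations) dosed daily for two days with chemicals at multiple concentrations, 0.2% DMSO vehicle. SLCO1B1 mRNA at 24 h measured by qNPA chemiluminescence; induction fitted relative to DMSO.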

[15] = read-out: alkyl and aryl transferase (GSTA2), GSTA2 (gene 2939); test: CLD_GSTA2_24hr: CellzDirect (CLD) Gene Expression Assay for alkyl and aryl transferase (GSTA2) at 24 hours (AID 2283693)
Outline: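 Primary human hepatocytes (two donor preparations) dosed daily for two days with chemicals at multiple concentrations (vehicle 0.2% DMSO); GSTA2 mRNA at 24 h measured by qNPA chemiluminescence, gain-of-signal versus DMSO.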

[16] = read-out: Cytochrome P450 3A4 (Homo sapiens) (UniProt P08684); test: CLD_CYP3A4_24hr: CellzDirect (CLD) Gene Expression Assay for xenobiotic metabolism (CYP3A4) at 24 hours (AID 2283689)
Outline: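 Primary human hepatocytes from two donors dosed daily with fresh compound for two days, 0.2% DMSO vehicle. CYP3A4 mRNA at 24 hr by qNPA chemiluminescence; gain-of-signal fit versus DMSO, cytotoxicity flagged by morphology.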

[17] = read-out: ABC Transporter (ABCB1), ABCB1 (gene 5243); test: CLD_ABCB1_48hr: CellzDirect (CLD) Gene Expression Assay for ABC Transporter (ABCB1) at 48 hours (AID 2283695)
Outline: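 Primary human hepatocytes from two donor preparations dosed daily on two consecutive days with 0.2% DMSO vehicle. Harvest at 48 h. ABCB1 mRNA quantified by qNPA with chemiluminescence and fitted for gain of signal versus DMSO.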

Measured: AC50

Sequence of Broad substrate specificity ATP-binding cassette transporter ABCG2 (Homo sapiens) (Q9UNQ0 whole entry, looked up): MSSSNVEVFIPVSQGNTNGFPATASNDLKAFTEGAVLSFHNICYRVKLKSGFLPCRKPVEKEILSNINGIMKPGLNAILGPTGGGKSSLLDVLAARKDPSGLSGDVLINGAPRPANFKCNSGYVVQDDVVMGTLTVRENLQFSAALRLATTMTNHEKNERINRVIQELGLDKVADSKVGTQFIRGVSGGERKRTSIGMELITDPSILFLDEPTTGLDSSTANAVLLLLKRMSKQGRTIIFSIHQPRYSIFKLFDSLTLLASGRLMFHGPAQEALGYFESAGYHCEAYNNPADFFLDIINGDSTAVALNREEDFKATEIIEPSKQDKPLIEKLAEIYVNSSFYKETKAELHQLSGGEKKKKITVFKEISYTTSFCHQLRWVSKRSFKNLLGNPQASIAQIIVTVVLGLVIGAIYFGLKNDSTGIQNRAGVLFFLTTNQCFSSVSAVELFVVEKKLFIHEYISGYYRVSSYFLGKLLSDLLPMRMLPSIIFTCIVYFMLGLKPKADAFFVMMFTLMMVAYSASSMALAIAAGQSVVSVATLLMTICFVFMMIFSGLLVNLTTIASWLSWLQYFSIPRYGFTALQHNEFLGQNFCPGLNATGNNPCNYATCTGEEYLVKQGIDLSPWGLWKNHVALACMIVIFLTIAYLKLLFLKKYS
Sequence of Cytochrome P450 2C19 (Homo sapiens) (P33261 whole entry, looked up): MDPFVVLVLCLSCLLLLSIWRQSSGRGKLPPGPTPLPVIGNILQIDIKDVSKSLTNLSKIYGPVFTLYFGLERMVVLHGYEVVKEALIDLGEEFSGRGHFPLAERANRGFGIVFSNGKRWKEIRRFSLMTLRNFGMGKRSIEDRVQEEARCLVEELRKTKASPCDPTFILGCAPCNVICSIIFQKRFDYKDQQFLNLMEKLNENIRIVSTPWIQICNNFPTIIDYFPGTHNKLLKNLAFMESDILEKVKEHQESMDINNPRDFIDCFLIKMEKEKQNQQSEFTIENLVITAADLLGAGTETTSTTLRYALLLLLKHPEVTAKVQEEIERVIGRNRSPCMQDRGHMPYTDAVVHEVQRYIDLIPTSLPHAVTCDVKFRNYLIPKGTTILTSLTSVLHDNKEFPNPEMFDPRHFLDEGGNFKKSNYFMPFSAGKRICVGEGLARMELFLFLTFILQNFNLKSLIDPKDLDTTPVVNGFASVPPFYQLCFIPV
Sequence of Glyceraldehyde-3-phosphate dehydrogenase (Homo sapiens) (P04406 whole entry, looked up): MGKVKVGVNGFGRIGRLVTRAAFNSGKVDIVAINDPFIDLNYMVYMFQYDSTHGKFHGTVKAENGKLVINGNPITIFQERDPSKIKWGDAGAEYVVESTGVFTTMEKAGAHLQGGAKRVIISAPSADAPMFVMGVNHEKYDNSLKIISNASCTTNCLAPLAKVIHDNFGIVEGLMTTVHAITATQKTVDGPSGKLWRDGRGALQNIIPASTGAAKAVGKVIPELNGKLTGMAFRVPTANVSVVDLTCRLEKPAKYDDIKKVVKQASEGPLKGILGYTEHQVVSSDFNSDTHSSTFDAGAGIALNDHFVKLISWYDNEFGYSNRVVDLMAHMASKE
Sequence of Cytochrome P450 3A4 (Homo sapiens) (P08684 whole entry, looked up): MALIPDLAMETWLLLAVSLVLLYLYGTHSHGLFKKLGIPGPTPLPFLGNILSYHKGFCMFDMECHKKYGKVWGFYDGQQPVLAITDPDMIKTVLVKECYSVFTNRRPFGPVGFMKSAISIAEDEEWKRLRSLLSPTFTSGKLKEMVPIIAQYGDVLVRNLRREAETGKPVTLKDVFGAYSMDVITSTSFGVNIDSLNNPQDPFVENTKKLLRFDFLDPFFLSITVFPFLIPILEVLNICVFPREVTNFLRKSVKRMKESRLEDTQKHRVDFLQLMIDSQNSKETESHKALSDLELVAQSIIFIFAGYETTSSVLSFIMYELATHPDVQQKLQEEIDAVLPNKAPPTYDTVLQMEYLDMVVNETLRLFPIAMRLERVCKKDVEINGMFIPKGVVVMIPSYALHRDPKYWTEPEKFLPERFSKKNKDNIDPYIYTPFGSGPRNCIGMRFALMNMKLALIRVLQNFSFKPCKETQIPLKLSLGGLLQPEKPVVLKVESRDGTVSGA

CCOc1cc(C(C)(C)C)ccc1C1COC(c2c(F)cccc2F)=N1 (stereo unspecified)
active: [2] 4.69 µM | [3] 1.9 µM | [6] 15.7 µM | [7] 1.9 µM
inactive: [1] | [4] | [5] | [8] | [9]

Cc1ccc(N=CN(C)C=Nc2ccc(C)cc2C)c(C)c1
active: [3] 27.5 µM | [12] 28.2 µM
not listed: [1] | [8] | [9] | [15] | [16] | [17]
inactive: all other assays above

CC(C)C1(C)N=C(c2ncccc2C(=O)O)NC1=O (stereo unspecified)
active: [2] 0.00054 µM | [7] 0.000671 µM
inactive: [11] | [3] | [4] | [12] | [13] | [8] | [15]

COc1cc(Cl)c(OC)cc1Cl
active: [2] 0.618 µM | [7] 0.598 µM
inactive: [1] | [6] | [13] | [8] | [16] | [15] | [9]

CC1(C)C(C=C(Cl)Cl)C1C(=O)OC(C#N)c1cccc(Oc2ccccc2)c1 (stereo unspecified)
active: [2] 1.54 µM | [3] 0.284 µM | [6] 11 µM | [7] 4.4 µM
inactive: [10] | [5] | [13] | [8] | [15]

CC(C)Oc1cccc(NC(=O)c2ccccc2C(F)(F)F)c1
active: [2] 3.68 µM | [3] 15.9 µM | [6] 20 µM | [7] 4.95 µM
inactive: [11] | [4] | [13] | [8] | [14]

C=C(C)CN(CC)c1c([N+](=O)[O-])cc(C(F)(F)F)cc1[N+](=O)[O-]
not listed: [1] | [9] | [14] | [16] | [17]
inactive: all other assays above

COC(=O)NC(=S)Nc1ccccc1NC(=S)NC(=O)OC
active: [2] 4.73 µM | [3] 0.486 µM | [6] 12.2 µM | [7] 7.45 µM | [16] 3.97 µM
inactive: [11] | [5] | [13] | [8] | [17]

CNC(=O)N(C)c1nnc(C(C)(C)C)s1
inactive: [10] | [2] | [11] | [3] | [6] | [7] | [14] | [15]
